Bioassay records as filed in PubChem BioAssay.
POLH inh – inhibitors of human DNA polymerase eta | recombinant Pol eta, fluorescent DNA replication assay | Potency, µM (doses to about 114 µM), most hits filed as inhibitors | Q9Y253 | 1.2% of 390,000 active
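Pol eta (10 nM) was preincubated with compounds for 15 min at room temperature, after which fluorescent replication substrate (50 nM final) was added to start the reaction. Fluorescence was read kinetically at 0 and 10 min.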
FEN1 inh – human FEN1 inhibition; P39748; Recombinant FEN1 flap cleavage, fluorescence, 15 min; Potency, µM (series often up to 114 µM), most hits filed as inhibitors; 0.35% of 390,000 active; AID 588795; also: nearly all actives have a fitted effect of over 65% in size
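Reaction started by adding substrate (50 nM final) to 10 nM enzyme after 15 min room-temperature compound preincubation. Reads at 0 and 15 min, with data normalized and fitted to a four-parameter Hill equation.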
POLK inh – DNA polymerase kappa (human) inhibition. purified Pol kappa, fluorescent DNA synthesis assay, 10 min. AID 588579. Potency, µM (highest dose often 107 µM), hits mostly inhibitors. 0.53% of 400,000 active. Q9UBT6
Target sequence (Q9UBT6 whole entry, looked up): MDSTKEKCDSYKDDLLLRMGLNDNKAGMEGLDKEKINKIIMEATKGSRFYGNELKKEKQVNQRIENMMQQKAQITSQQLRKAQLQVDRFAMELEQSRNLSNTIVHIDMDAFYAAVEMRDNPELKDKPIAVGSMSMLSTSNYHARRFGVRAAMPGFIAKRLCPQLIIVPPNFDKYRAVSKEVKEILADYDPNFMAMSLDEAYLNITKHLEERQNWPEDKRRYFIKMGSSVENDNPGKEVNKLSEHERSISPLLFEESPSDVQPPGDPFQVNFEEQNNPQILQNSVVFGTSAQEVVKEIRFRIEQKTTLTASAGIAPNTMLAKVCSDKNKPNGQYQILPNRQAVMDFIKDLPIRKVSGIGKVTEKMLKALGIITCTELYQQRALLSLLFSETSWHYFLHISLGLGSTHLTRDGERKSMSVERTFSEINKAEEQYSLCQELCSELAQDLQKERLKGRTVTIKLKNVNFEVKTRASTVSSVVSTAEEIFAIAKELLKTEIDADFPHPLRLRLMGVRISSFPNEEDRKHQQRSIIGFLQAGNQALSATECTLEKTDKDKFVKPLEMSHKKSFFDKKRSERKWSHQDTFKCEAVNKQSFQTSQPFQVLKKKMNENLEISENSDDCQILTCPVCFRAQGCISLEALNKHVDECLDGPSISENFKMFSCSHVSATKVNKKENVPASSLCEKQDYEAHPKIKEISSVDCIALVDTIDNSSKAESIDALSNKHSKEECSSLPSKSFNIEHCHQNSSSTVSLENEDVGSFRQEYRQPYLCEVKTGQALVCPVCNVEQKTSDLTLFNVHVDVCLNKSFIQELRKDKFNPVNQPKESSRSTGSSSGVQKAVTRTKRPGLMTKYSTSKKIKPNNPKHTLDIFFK
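Pol kappa 10 nM + cpd, 15 min RT; start w/ substrate 50 nM final; fluorescence kinetic read, 0 and 10 min. Neg ctrl: buffer, no enzyme.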
WRN inhibitor – WRN helicase (human) inhibition; Q14191; WRN helicase unwinding, fluorescent forked duplex, kinetic; Potency, µM (titrated, usually from 114 µM), actives largely listed as inhibitors; 0.46% of 360,000 active; AID 651768; also: nearly all actives have a fitted effect of over 55% in size
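Kinetic red-fluorescence monitoring (525/598 nm) tracks WRN helicase activity after 100 nM fluorophore-quencher forked duplex and 2 mM ATP are added to 20 nM enzyme pretreated 15 min at room temperature with compound.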
Pol iota inh – inhibitors of human DNA polymerase iota. Potency, µM (doses to about 115 µM), hits mostly inhibitors. Q9UNA4. 1% of 390,000 active. Pol iota fluorescent replication assay, 10 min
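Pol iota at 10 nM preincubated 15 min with compounds at room temperature; reaction started with fluorescent substrate, 50 nM final. Fluorescence read kinetically at 0 and 10 min; buffer-only wells as negative control.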
POLB inh – DNA polymerase beta (human) inhibition; P06746; Pol beta primer extension/strand displacement, fluorescence kinetic; Potency, µM (doses to about 114 µM), hits mostly inhibitors; 1.3% of 340,000 active; AID 485314
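Homogeneous kinetic assay of primer extension and strand displacement by 10 nM Pol beta, preincubated 15 min at room temperature with compound before 50 nM substrate (final) was added. Read at 0 and 10 min; four-parameter Hill fit.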
Large screens that a line does not name were inactive; ! = a repeat was not active. Compounds with a hit are over-represented: about 2.4% of the library has one in this group of screens. Calls follow the shape of the dose curve; as a rule, active = well fitted curve in the direction sought with a large enough effect; inconclusive = small, poorly fitted or top-dose-only effect, or another doubt; inactive = no such curve, though single readings can be large; an effect the other way counts as inactive or inconclusive.

CC(=O)NN1C(=O)c2ccc(Oc3ccc4c(c3)C(=O)N(NC(C)=O)C4=O)cc2C1=O	POLB inh 11.2µM (no result: POLH inh, FEN1 inh, POLK inh, WRN inhibitor, Pol iota inh)
O=C1CC(=O)CC(c2ccco2)C1	POLH inh 18µM, POLK inh inconclusive, Pol iota inh inconclusive, POLB inh inconclusive
O=C(COc1ccccc1Cl)Nc1cc(NC(=O)COc2ccccc2Cl)cc(C(=O)O)c1	POLB inh 79µM
CC(C)C[C@@H](/C=C/S(C)(=O)=O)NC(=O)[C@H](CC(C)C)NC(=O)[C@H](CC(C)C)NC(=O)OCc1ccccc1	none (no result: POLH inh, FEN1 inh, WRN inhibitor, Pol iota inh, POLB inh)
COc1ccc(NC(=O)CNC(=O)Cn2c(C)cc3ccccc3c2=O)c(OC)c1	POLB inh 79.4µM
CC1CC(C)CN(c2oc(-c3ccc(OCc4ccccc4Cl)cc3)nc2C#N)C1 (configuration not stated)	none (no result: POLH inh, WRN inhibitor, POLB inh)
Clc1ccc(/C=C/c2ccc3ccccc3n2)cc1Cl	FEN1 inh inconclusive (no result: POLH inh, WRN inhibitor, POLB inh)
COc1ccc2nc(N/C(N)=N/C(=S)Nc3c(C)cccc3C)nc(C)c2c1	FEN1 inh 31.6µM
COc1ccc(CN2C(=O)Cc3c2nc(N)c2c(N)nc(N4CCOCC4)c(C#N)c32)cc1	POLH inh inconclusive, Pol iota inh 7.9µM
O=C(Nc1nnc(SCc2ccc(F)cc2)s1)C1Cc2ccccc2CN1C(=O)c1ccco1 (configuration not stated)	POLH inh 22µM, POLK inh inconclusive, WRN inhibitor inconclusive, Pol iota inh inconclusive
O=C(CSCCO)Nc1cccc(C(F)(F)F)c1	none
O=C(Nc1nnc(C2CC2)s1)C1Cc2ccccc2CN1S(=O)(=O)c1cccs1 (configuration not stated)	POLH inh 7.1µM, POLK inh inconclusive, POLB inh 11µM
Cc1ccc(-c2n[nH]c(=S)n2/N=C/C=C/c2ccccc2[N+](=O)[O-])cc1	POLH inh inconclusive, FEN1 inh inconclusive, WRN inhibitor inconclusive, Pol iota inh inconclusive, POLB inh 32µM
O=C(O)CN1C(=O)/C(=C\c2cccc(OCc3ccccc3)c2)SC1=S	none
Cc1ccc(/C=C2\SC(=S)N(c3cccnc3)C2=O)o1	POLK inh 50µM, Pol iota inh inconclusive
CCc1nn(CCCC(=O)N2CCN(c3cc(Cl)ccc3C)CC2)c(=O)c2cc3occc3n12	none (no result: WRN inhibitor)
O=C(Cn1sc2ccccc2c1=O)Nc1ccccc1	none (no result: FEN1 inh, POLK inh, Pol iota inh, POLB inh)
O=C(NCc1ccco1)C1Cc2ccccc2CN1S(=O)(=O)c1ccccc1F (configuration not stated)	POLH inh 10µM, POLK inh inconclusive, WRN inhibitor inconclusive, Pol iota inh 13µM (no result: POLB inh)
Cc1ccc(S(=O)(=O)NC(=O)c2ccc(-c3ccc(-c4ccccc4)cc3)o2)c(C)c1	POLB inh 56µM (no result: POLH inh, FEN1 inh, POLK inh, WRN inhibitor, Pol iota inh)
CN1c2ccccc2C(C)(C)C12C=Nc1c(cc(N3CCOCC3)c3ccccc13)O2 (configuration not stated)	Pol iota inh 3.55µM
O=C(Nc1nc(-c2ccccn2)cs1)c1ccco1	POLH inh inconclusive, POLB inh inconclusive
CCN(Cc1cccc(S(=O)(=O)O)c1)c1ccc(C(=C2C=CC(=[N+](CC)Cc3cccc(S(=O)(=O)O)c3)C=C2)c2ccc(O)cc2S(=O)(=O)O)cc1	FEN1 inh 12.6µM, POLK inh 2.82µM, Pol iota inh 2.24µM (no result: POLH inh, WRN inhibitor, POLB inh)
C#CCOCCOCCOCCNc1nc(N2CCN(C(=O)CCCCCCCCCCNC(=O)[C@H](CCCCN)n3cc(CCO)nn3)CC2)nc(N2CCN(C(=O)CCCCCCCCCCNC(=O)[C@H](CCCN=C(N)N)n3cc(C[C@@H](C)CC)nn3)CC2)n1	POLH inh 79.4µM, FEN1 inh 22.4µM, POLK inh inconclusive, WRN inhibitor 35.5µM, Pol iota inh inconclusive (no result: POLB inh)
COc1ccc(C(=O)Nc2sc3c(c2C(N)=O)CCCC3)cc1OC	none (no result: POLH inh, FEN1 inh, WRN inhibitor, Pol iota inh, POLB inh)
O=C1CC(c2ccccc2)Sc2ccccc2N1Cc1ccccc1F (configuration not stated)	none (no result: WRN inhibitor)
CCN(CC)S(=O)(=O)c1cccc(C(=O)N/N=C/c2cc(OC)c(O)c(OC)c2)c1	FEN1 inh inconclusive
CC(C)(CO)C(O)C(=O)NCCCC(=O)O (configuration not stated)	none (no result: POLH inh, FEN1 inh, WRN inhibitor, Pol iota inh, POLB inh)
O=C(OCc1cc(=O)n2c(n1)sc1ccccc12)c1ccc(O)cc1	POLH inh inconclusive, POLB inh 10µM
CC1CCCN(CCCNC(=O)c2cc3c(Cl)nc4ccccc4c3s2)C1 (configuration not stated)	FEN1 inh 50µM
CCN(CC)C(=O)CC(c1cc(OC)c(OC)c(OC)c1)c1c(OC)cc(OC)c2ccc(=O)oc12 (configuration not stated)	none
O=C(CSc1nnc(C2CC2)n1C1CC1)c1ccc(F)c(F)c1	none (no result: POLB inh)
Oc1cccc(/C=N/N=C/c2cccc(O)c2O)c1O	POLH inh 2.82µM, POLK inh 11.2µM, Pol iota inh inconclusive, POLB inh 0.316µM
CN1CCN(c2ncc3c(n2)CCN(Cc2cc(Br)cs2)C3)CC1	none (no result: WRN inhibitor)
C=CCN(CC=C)c1cnn(-c2nc3ccccc3[nH]2)c(=O)c1Cl	POLB inh 0.224µM
CN(C)c1ccc(-c2cncnc2NCCN2CCOCC2)cc1	none (no result: POLH inh, FEN1 inh, WRN inhibitor, Pol iota inh, POLB inh)
CCCCCCOc1ccc(C(=N)N(CCCC)CCCC)c2ccccc12	none (no result: POLH inh, FEN1 inh, WRN inhibitor, Pol iota inh, POLB inh)
CCOc1ccc(-c2nnc(SCC(=O)Nc3ccc4c(c3)c3ccccc3n4CC)n2N)cc1	POLH inh inconclusive, Pol iota inh 50.1µM, POLB inh 39.8µM
Oc1cccc(O)c1O	POLK inh 3µM (no result: POLH inh, FEN1 inh, WRN inhibitor, Pol iota inh, POLB inh)
CCc1cccc(CC)c1NC(=O)CSc1nc2ccc(N3C(=O)C4C5C=CC(C5)C4C3=O)cc2s1 (configuration not stated)	none
N#Cc1c(NCCN)nc(-c2ccco2)c2c1CCCC2	POLB inh 56µM
CCOc1cc(/C=C2\SC(=S)N(N3CCOCC3)C2=O)ccc1O	none
c1ccc(Cn2c(SCc3nc4ccccc4s3)nnc2-c2ccco2)cc1	POLH inh 14.1µM, FEN1 inh inconclusive, POLK inh inconclusive, WRN inhibitor 35.5µM, Pol iota inh 22.4µM, POLB inh 50.1µM
CCc1ccc(C2/C=C\CNC(c3ccccc3)C(=O)N2Cc2ccc(C)cc2)cc1 (configuration not stated)	none (no result: POLH inh, WRN inhibitor, POLB inh)
CN(C)c1ccc(/C=C/c2cc(Cl)nc3ccccc23)cc1	none (no result: POLH inh, WRN inhibitor, POLB inh)
Cc1cccc(C(=O)Nc2ccc(C(=O)N/N=C/c3ccc4c(c3)OCO4)cc2)c1	POLB inh 35µM
CC(=O)Nc1cc(-c2cccc(C(=O)NCCN(C)C)c2)cn2c(-c3cccc(C(F)(F)F)c3)cnc12	WRN inhibitor 79.4µM (no result: POLH inh, FEN1 inh, POLK inh, Pol iota inh, POLB inh)
COc1ccc(/C=C(\C)C(=O)NO)cc1	none (no result: POLH inh, WRN inhibitor, POLB inh)
O=C(O)c1cccc(NC(=O)c2cccc(S(=O)(=O)Nc3cccc(C(=O)O)c3)c2)c1	none (no result: WRN inhibitor)
Nn1cnnc1N/N=C/c1cccc(Cl)c1Cl	Pol iota inh inconclusive
